Results taken from PubChem BioAssay (Tox21).
Inconclusive results are not listed. The source made the active and inactive calls. Unless noted, calls come from the whole dose curve; as a rule, active = well fitted curve in the direction sought with a large enough effect in the repeat runs; inconclusive = weak or mixed curves; inactive = no such curve, though single readings can be large; an effect the other way counts as inactive or inconclusive.

Assays:
[1] = qHTS assay to identify small molecule agonists of H2AX (AID 1224845; active = well fitted activation curve with a large enough effect in the signal ratio in the repeat runs, not every such curve was filed as active; the % refers to the signal ratio)
In short: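 Wild-type CHO-K1 cells plated overnight, then exposed 3 hr at 37C to compounds at 15 concentrations (0.76% DMSO). Lysed, then HTRF anti-pH2AX(S139)-cryptate/anti-H2AX-d2 detection after 24 hr at room temperature; emissions 665 and 620 nm.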

[2] = qHTS assay to identify small molecule agonists of the hypoxia (HIF-1) signaling pathway (AID 1224846; active = well fitted activation curve with a large enough effect in the signal ratio in the repeat runs, not every such curve was filed as active; the % refers to the signal ratio)
In short: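 ME-180 HRE-bla reporter cells; compounds in DMSO, 17 h at 37C; read-out beta-lactamase via CCF4-AM FRET.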

[3] = qHTS assay to identify small molecule agonists of H2AX - cell viability counter screen (AID 1224847; calls by dose curve; note: top concentration of the series differs between compounds; nearly all actives have a fitted effect of over 30% in size)
In short: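 Read-out: CellTiter-Glo luminescence, 30 min RT. Cells: wild-type CHO-K1, 1000/well, 10% FBS, plated overnight at 37C. Treatment: 15 concentrations, 3 hr, 37C, 0.76% DMSO.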

[4] = qHTS RealTime-Glo MT Cell Viability Assay in HepG2 cells - 24 hour (AID 1224867); note: nearly all actives have a fitted effect of over 50% in size
In short: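 HepG2 suspension premixed with RealTime-Glo reagents is plated at 600 cells per well and left 5 h at 37 C/5% CO2. Compounds in DMSO then go in, and bioluminescence reflecting viable cell number is recorded over 40 h.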

[5] = A CellTox Green Cytotoxicity Assay to monitor cytotoxicity in HEK293 cells - 40 hour (AID 1224871); note: nearly all actives have a fitted effect of over 45% in size
In short: (§1)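 Real-time, in one plate: 600 HEK293 cells/well with dead-cell DNA dye, pinned compound after 5 h, 37 C incubation over 40 h; viable cells give no appreciable fluorescence.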

[6] = A CellTox Green Cytotoxicity Assay to monitor cytotoxicity in HEK293 cells - 0 hour (AID 1224869); note: nearly all actives have a fitted effect of over 50% in size
In short: as §1

[7] = qHTS RealTime-Glo MT Cell Viability Assay in HepG2 cells - 40 hour (AID 1224870); note: nearly all actives have a fitted effect of over 50% in size
In short: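 HepG2 cells mixed with RealTime-Glo MT reagents (NanoLuc plus cell-permeant prosubstrate) were seeded at 600 cells/well, incubated 5 h at 37 C/5% CO2, then pinned with compounds in DMSO; nonlytic luminescence tracked viability during 40 h treatment.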

[8] = qHTS RealTime-Glo MT Cell Viability Assay in HEK293 cells - 32 hour (AID 1224868); note: top concentration of the series differs between compounds; nearly all actives have a fitted effect of over 50% in size
In short: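 Reads taken at 0, 8, 16, 24, 32 and 40 h from the same wells. HEK293 cells (600/well) carried RealTime-Glo reagents from seeding, with compound added after a 5 h settle at 37 C.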
% is set by controls: 0 for no effect and ±100 for the full control effect.

CCCOC(=O)Cc1ccc(OCC(=O)N(CC)CC)c(OC)c1
inactive: outcome [1] | outcome [2] | Potency [3] | Potency [4] | Potency [5]

NCCOS(=O)(=O)O
inactive: outcome [1] | outcome [2] | Potency [3] | Potency [4] | outcome [6] | Potency [7] | Potency [5]

Clc1cc2c(cc1Cl)Oc1cc(Cl)c(Cl)cc1O2
inactive: activation (H2AX phosphorylation) [1] -2.07% [at 0.582 µM] | activation [2] -1.24% [at 0.291 µM] | activity change, negative = cytotoxicity [3] -1.16% [at 0.582 µM] | activity change, negative = cytotoxicity [4] -2.29% [at 0.29 µM] | cytotoxicity [6] -18% [at 0.29 µM] | cytotoxicity increase [5] -35.9% [at 0.29 µM]

CCCC(C)C1(CC)C(=O)N=C(S)NC1=O (stereo not drawn)
inactive: outcome [1] | outcome [2] | Potency [3] | Potency [4] | outcome [6] | Potency [7] | Potency [5]

CC(C)(C1CCC(O)CC1)C1CCC(O)CC1 (stereo not drawn)
inactive: outcome [1] | outcome [2] | Potency [3] | Potency [4] | outcome [6] | Potency [7] | Potency [5]

CCN(CCO)CCO
inactive: outcome [1] | outcome [2] | Potency [3] | outcome [6] | Potency [7] | Potency [5]

CC(C)(C)C(=O)C(Cl)Cl
inactive: outcome [1] | outcome [2] | Potency [3] | Potency [4] | outcome [6] | Potency [7] | Potency [5]

CCc1cc(OC)c(C[C@H](C)N)cc1OC
inactive: outcome [1] | outcome [2] | Potency [3] | Potency [8] | Potency [7] | Potency [5]

NC(=O)OCCCc1ccccc1
inactive: outcome [1] | outcome [2] | Potency [3] | Potency [4] | outcome [6] | Potency [5]

O=C(O)C(F)(F)C(F)(F)C(F)(F)C(F)(F)C(F)(F)C(F)(F)F
inactive: outcome [1] | outcome [2] | Potency [3] | Potency [8] | outcome [6] | Potency [7] | Potency [5]

CCCCOC(C)=O
inactive: outcome [1] | outcome [2] | Potency [3] | Potency [8] | outcome [6] | Potency [7] | Potency [5]

COc1ccc2c(C(=O)c3ccc(Cl)cc3)c(C)n(CC(=O)O)c2c1
inactive: outcome [1] | outcome [2] | Potency [3] | Potency [8] | outcome [6] | Potency [7] | Potency [5]
